Laboratory results: PubChem BioAssay AID651640 (Broad Institute, 2012)
Values joined by “and” are separate entries in the source; they are usually repeats but may differ in a detail not shown here. Identical values can stand only once. Hit rate of the full screen: of about 350,000 compounds, about 6,000 (1.7%) were called active. About 5% were inconclusive and are not listed. Cut-off read from the data, not from the text of the source: active = CPE inhibition above about 20% (passing the limit was not always enough); inconclusive = no clear call, values can overlap the other calls; tested in BHK-21 cells. Only a selection was taken, and actives are over-represented in it overall.

experiment: protection of cells from dengue 2 killing – plate reader, single concentration, primary screen (AID 651640); conditions: DENV2-infected cells, cytopathic effect rescue, at 9.99 µM, hits give high values;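 note: 0% = median of neutral control wells and 100% = median of positive control wells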

| SMILES | CPE inhibition |
| --- | --- |
| CN1OC[C@@H]2CN(C(=O)c3cccnc3)[C@H](c3ccc(N4CCCCC4)cc3)C[C@@H]21 | 42.6% (active) |
| COC(=O)[C@]12CCCCC=C1N(Cc1ccc(Cl)cc1Cl)C(=O)[C@H](CC(=O)NCc1cccc3ccccc13)C2 | -2.75% (inactive) |
| COc1ccc2c3c([nH]c2c1)[C@H](CO)N(Cc1cccc(F)c1)CC31CCN(Cc2ccccn2)CC1 | 5.05% (inactive) |
| CCC(=O)N1CC2(CN(C(=O)Nc3ccccc3F)C2)c2c([nH]c3cc(OC)ccc23)[C@H]1CO | 10.3% (inactive) |
| CNC[C@@H]1Oc2cc(C#CC3(O)CCCC3)ccc2S(=O)(=O)N([C@@H](C)CO)C[C@H]1C | 12.4% (inactive) |
| N#C[C@@H]1[C@@H](c2ccc(-c3ccccc3F)cc2)[C@@H](CO)N1C(=O)c1ccccn1 | -0.879% (inactive) |
| COc1ccc2c3c(n(C)c2c1)[C@H](CO)N(C(=O)C1CCCC1)CC31CCN(C(=O)c2ccncc2)CC1 | 4.15% (inactive) |
| CN1C(=O)c2cc(NC(=O)C3CCCC3)ccc2OC[C@@H]2O[C@@H](CC(=O)NCCc3ccncc3)CC[C@@H]21 | 26.3% (active) |
| CO[C@H](CN(C)S(=O)(=O)c1ccc(C)cc1)[C@@H](C)CN(Cc1ccccc1Cl)[C@@H](C)CO | -6.58% (inactive) |
| C[C@H](CO)N1C[C@H](C)[C@H](CN(C)C)Oc2ncc(/C=C/c3ccccc3)cc2C1=O | -2.89% (inactive) and -2.09% (inactive) |
| CC(C)C[C@H](NC(=O)CC1CCCC1)C(=O)N1CCC[C@H]1C(=O)NCc1ccccc1 | -0.111% (inactive) |
| O=C(NC(=S)Nc1ccc(Br)cc1F)C1CCCCC1 | -4% (inactive) |
| COc1ccc(S(=O)(=O)Nc2ccc3c(c2)CC(=O)N([C@H](C)CO)C[C@H](C)[C@@H](CN(C)C(=O)NC(C)C)O3)cc1 | 21.3% (active) |
| O=C(C[C@@H]1C=C[C@H](NC(=O)CCN2CCCCC2)[C@H](CO)O1)NCc1ccc(Cl)c(Cl)c1 | 0.258% (inactive) |
| C[C@@H]1CCCCO[C@H](CN(C)CC2CC2)[C@@H](C)CN([C@H](C)CO)C(=O)c2cc(NC(=O)Cc3ccccc3)ccc2O1 | 13.5% (inactive) |
| CN1C(=O)c2cc(NC(=O)C3CCCC3)ccc2OC[C@H]2O[C@@H](CC(=O)NCCc3ccncc3)CC[C@H]21 | 5.23% (inactive) |
| C[C@H]1CN([C@@H](C)CO)C(=O)c2cccc(NC(=O)Nc3ccccc3)c2O[C@@H]1CN(C)C(=O)Nc1cccc2ccccc12 | 13.2% (inactive) |
| CN1c2ccc(-c3cccc(C#N)c3)cc2[C@@H]2[C@@H](CCN2C(=O)C2CCC2)[C@@H]1CO | -11% (inactive) |
| COc1ccc(NC(=O)N(C)C[C@H]2OCCCC[C@@H](C)Oc3ccc(NC(=O)c4ccncc4)cc3C(=O)N([C@@H](C)CO)C[C@H]2C)cc1 | 4.05% (inactive) |
| O=C(Nc1nccs1)[C@@H]1[C@@H](CO)[C@@H]2Cn3c(ccc(-c4cccnc4)c3=O)[C@@H]2N1CC1CC1 | -4.43% (inactive) |
| CO[C@@H]1CN(C)C(=O)c2cc(NC(=O)c3cnccn3)ccc2OC[C@@H](C)N(CC2CC2)C[C@H]1C | -5.97% (inactive) |
| CC(=O)N[C@@H]1CC[C@@H](CCNC(=O)C2CC2)O[C@H]1CO | 1.82% (inactive) |
| C[C@@H]1CCCCO[C@@H](CN(C)C(=O)NC2CCCCC2)[C@@H](C)CN([C@H](C)CO)C(=O)c2cc(NC(=O)CCC(F)(F)F)ccc2O1 | -1.91% (inactive) |
| O=C(CC1CC1)N1[C@H](CO)[C@@H]2c3ccccc3N(S(=O)(=O)c3ccc(F)cc3)C[C@@H]21 | -3.84% (inactive) |

| SMILES | CPE inhibition |
| --- | --- |
| Cc1ccc(S(=O)(=O)N[C@H]2CC[C@H](CC(=O)NCc3ccccc3F)O[C@@H]2CO)cc1 | 23.7% (active) |
| CCC(C(=O)NC(C)(C)C)n1c(-c2ccccc2)nc2ccccc21 (stereo not drawn) | -20.3% (inactive) |
| CCOc1ncccc1C(=O)NNC(=O)c1cccc(S(=O)(=O)Nc2ccccc2OC)c1 | 23.7% (active) |
| COc1ccc(/C=C/C(=O)c2c(O)cc(OC)cc2OC)cc1 | -8.14% (inactive) |
| CCOC(=O)c1c(NC(=O)Cn2nc(C(F)(F)F)cc2C)sc2c1CCC2 | -2.63% (inactive) |
| COc1ccc(S(=O)(=O)N(C)C[C@@H]2OCCCC[C@H](C)Oc3ccc(NC(=O)NC4CCCCC4)cc3C(=O)N([C@H](C)CO)C[C@H]2C)cc1 | -9.88% (inactive) |
| C=CCOc1c(CNn2cn[nH]c2=S)cccc1OC | -7.79% (inactive) |
| CCOC(=O)[C@H]1[C@H]2COc3ccc(Cl)cc3[C@@H]2N2C(=O)c3cc(C)ccc3NC(=O)[C@@]12C | 4.71% (inactive) |
| CCC(CO)Oc1cc(NC(=O)c2cccc3ccccc23)c2ncn(C(C)C)c2c1 (stereo not drawn) | -11.1% (inactive) |
| COc1ccc(CN(C)C[C@@H]2Oc3ccc(NC(=O)Nc4ccc(F)cc4)cc3CC(=O)N([C@@H](C)CO)C[C@H]2C)cc1 | 2.99% (inactive) |
| C[C@@H]1CCCCO[C@@H](CN(C)C(=O)Cc2ccccc2)[C@@H](C)CN([C@@H](C)CO)C(=O)c2cc(NC(=O)c3ccccc3)ccc2O1 | -1.37% (inactive) |
| N#C[C@H]1[C@H](c2ccc(C#Cc3ccc(F)cc3)cc2)[C@@H](CO)N1C(=O)C1CCCC1 | 22.7% (active) |
| Cc1noc(C)c1NC(=O)N(C)C[C@H]1OCCCC[C@@H](C)Oc2ccc(NC(=O)NC(C)C)cc2C(=O)N([C@@H](C)CO)C[C@H]1C | 18% (inactive) |
| O=S(=O)(Cc1ccccc1)N1CCCCN2[C@@H](CO)[C@H](c3ccc(-c4ccccc4)cc3)[C@@H]2C1 | 59% (active) |
| O=C(C[C@@H]1C[C@@H]2c3cc(NC(=O)NC4CCCC4)ccc3O[C@@H]2[C@@H](CO)O1)NCc1ccccc1 | -0.285% (inactive) |
| COc1ccc(-c2ccccc2[C@H]2[C@@H](C#N)N(C(=O)C3CCC3)[C@@H]2CO)cc1 | 3.73% (inactive) |
| O=C(OCc1ccccc1)N1CCC2CC1c1ccc(-c3ccc4c(c3)OCO4)cc12 (stereo not drawn) | 59.5% (active) |
| O=C(CCNC(=O)c1ccc(Br)cc1)NCC(c1ccco1)N1CCCCC1 (stereo not drawn) | 81.5% (active) |
| CO[C@H]1CN(C)C(=O)c2ccc(NC(=O)C3CC3)cc2OC[C@H](C)N(C(=O)CN2CCOCC2)C[C@@H]1C | -2.69% (inactive) |
| Cc1ccc(S(=O)(=O)N(C)C[C@@H]2Oc3ccc(NC(=O)NC4CCCCC4)cc3C(=O)N([C@@H](C)CO)C[C@H]2C)cc1 | 23.4% (active) |
| O=C(NCc1ccccc1)C1CNCC(C(=O)NCc2ccccc2)C1 (stereo not drawn) | -5.52% (inactive) |
| O=C(Nc1nnc(-c2ccccc2)o1)c1cc(-c2cccs2)nc2ccccc12 | -13.1% (inactive) |
| c1ccc(-c2ccc(OCCN3CCOCC3)cc2)cc1 | 27.1% (active) |
| CN1C(=O)c2cc(NC(=O)c3cccs3)ccc2OC[C@H]2O[C@@H](CC(=O)NCC3CC3)CC[C@@H]21 | -3.31% (inactive) |
